In ChEMBL document CHEMBL3988442, “University of Dundee, Small-Polar-MMV Screening Library” (2021):
Out of some 48,000 compounds screened, about 13,000 (27%) showed an effect of 50% or more. The list shows a part of the results.

These compounds were tested on Wolbachia pipientis (assay: Anti-Wolbachia Cell-Based Screen). Conditions: 5 µM.
Format: functional
Parameters: scale not given: in the data most compounds retested in dose-response had high values

SMILES | Percent Effect [%]
Cc1ncccc1O[C@H]1CCN(C(=O)Cc2cccs2)CC[C@@H]1O | 6.577
CC(C)(C)OC(=O)N1CC(CC(=O)NCc2ccnc(C3CC3)c2)C1 | -29.57
O=S(=O)(C1CC1)N1CCC2(CC1)COC(COc1ccccn1)C2 (configuration not stated) | 3.051
CCOCCCC(=O)Nc1cc(C(N)=O)ccc1N1CCCCC1 | 2.668
CCc1ccc2c(c1)C(CCNC(=O)CCc1ccsc1)C(=O)N2 (configuration not stated) | 24.64
CN(C)c1cc2c(nn1)CCN(C(=O)C1CCc3ccccc31)C2 (configuration not stated) | -4.6
O=C(NCc1ccco1)[C@H]1CC[C@@H]2[C@@H](CCN2Cc2nccs2)O1.O=C(O)C(F)(F)F | 5.491
CCOc1cccc2c1OCC(=O)N(c1ccc3c(c1)OCCO3)C2 | 123.7
Cc1cc(C)n(CC2CCCN2C(=O)c2cnn(C)c2C2CC2)n1 (configuration not stated) | -2.201
O=C(c1cn(-c2cc(N3CCSCC3)ncn2)cn1)N1CCSCC1 | 23.31
COc1ncc(C)cc1NC(=O)COc1ccccc1F | -12.82
COc1cccc(/C=C/CCN2CCCN(C(C)=O)CC2)c1 | 3.012
CN1CCN(CC2CC2)C(=O)C12CCN(c1nccs1)CC2 | -15.71
CCNc1cc2c(nn1)CCN(C(=O)c1ccnc(N(C)C)c1)C2 | -3.48
CCn1nc(CC(C)C)cc1C(=O)N1CC(c2ccncc2)C1 | 2.203
CN(C)CC1(O)CCN(S(=O)(=O)c2ccc(F)cc2)C1 (configuration not stated) | -17.25
Cn1c(N)nnc1SC1CCCN(c2ccccc2)C1=O (configuration not stated) | -9.447
CCn1c(C2CCCN(Cc3ccc(OC)c(C)c3C)C2)nn(C)c1=O (configuration not stated) | 24.51
O=C(N1CCCC1)N1CCCC(c2nccn2Cc2ccncc2)C1 (configuration not stated) | 19.93
C=C(C)CNC(=O)C1CCC(=O)N(C2CCCC2)C1 (configuration not stated) | 15.65
CN(C)Cc1cc(=O)n2c(n1)CN(S(=O)(=O)C1CC1)CCC2.O=C(O)C(F)(F)F | 96.54
Cc1nccnc1-n1c(COCC(=O)O)nc2c(C)cccc21 | -2.278
CC(Oc1ccccc1C(F)(F)F)C(=O)NCC(=O)N1CCCC1 (configuration not stated) | -9.214
O=C(Nc1ccc(F)cc1)N(CCC(F)(F)F)C[C@H](O)CO | -0.3648
CCNc1ncc(C(=O)N(C)Cc2nc3ccccc3n2C)cn1 | -2.006

SMILES | Percent Effect [%]
CC(=O)N1CCC(C(=O)N2CCOC(CC3CCCCC3)C2)CC1 (configuration not stated) | -4.464
NCc1ccnc(Oc2ccc(F)cc2)c1 | 111.3
CCc1c(C)nc2n(c1=O)CC(C(=O)Nc1sccc1C(=O)OC)CS2 (configuration not stated) | 119.9
COC(=O)c1ccc2ccn(CC3CCCO3)c(=O)c2c1 (configuration not stated) | -4.095
CS(=O)(=O)c1ccc2c(c1)N(C(=O)Cc1ccc(F)cc1)CCC2 | 9.452
COCCCNC(=O)Cc1nc(-c2ccncc2)n[nH]1 | 100.9
CCCc1nnc(N2CCC(N3CCN(CCO)CC3)CC2)o1 | -3.287
CCN1CC2(CC1=O)CN(Cc1cnn(C)c1)CCN(C(C)=O)C2.O=C(O)C(F)(F)F (configuration not stated) | 1.894
O=C(O)C(F)(F)F.O=C(O)C(F)(F)F.O=C(O)C(F)(F)F.c1cnn(C[C@@H]2C[C@@H]3CN(CC4CC4)CC[C@@H]3N2c2nccs2)c1 | 119.3
CCc1nc(CN2CCOC(Cn3nc(C)cc3C)C2)no1 (configuration not stated) | 85.61
COCC(NC(=O)c1cc(NC(C)=O)ccc1Cl)c1ccnn1C (configuration not stated) | -14.74
CCc1nc(CNCC2(C(N)=O)CCOCC2)cs1 | 1.973
CCC(NC(=O)c1cccc2[nH]ccc12)C(=O)N1CCOCC1 (configuration not stated) | -2.082
Cc1ccc(C(=O)N2CCn3cc(CN(C)Cc4ccco4)nc3C2)o1.O=C(O)C(F)(F)F | -7.52
Cc1ccccc1-n1ccc2nc(N3CCCC3)ncc2c1=O | -4.338
CCn1ncc2c1C(COCC1CC1)CN(c1ccc(C)nn1)C2.O=C(O)C(F)(F)F.O=C(O)C(F)(F)F (configuration not stated) | 84.42
Cl.c1cnc(N2CCCC(NCc3cccc4c3OCCO4)C2)nc1 (configuration not stated) | 11.77
CCOCCN1CCN(CCC(=O)N2CCCCC2)CC1 | -4.912
Cc1ccc(N2CCCC(NCC(=O)NC(C3CC3)C3CC3)C2)nn1 (configuration not stated) | 84.95
CC(C)CN1CCC2(C=C(C(=O)N3CCCC3)c3ccccc32)CC1.O=C(O)C(F)(F)F | 13.87
CN(Cc1cccc2cccnc12)C1CCS(=O)(=O)C1.O=C(O)CC(O)(CC(=O)O)C(=O)O (configuration not stated) | 164.7
O=C1CCC(C(=O)NCc2nn(-c3ccccc3)c3c2CCC3)CN1 (configuration not stated) | 1.199
COc1ccc(C(C)NC(=O)Nc2nccs2)cc1OC (configuration not stated) | -9.507
O=C(O)c1csc(S(=O)(=O)N2CCCc3ccc(F)cc32)c1 | -8.72
Cc1nc(C(=O)Nc2cc(N3CCNC3=O)ccc2Cl)cs1 | -12.33

SMILES | Percent Effect [%]
Cc1cc(N2CCN(C3CCSCC3)CC2)n2nc(C)c(C)c2n1 | -17.53
O=C(NCc1ccccn1)NC1CCOc2ccccc21 (configuration not stated) | 10.12
Cc1noc(C)c1C(=O)N1CCC2(CC(N(C)c3ccncn3)C2)C1 (configuration not stated) | 121.5
CC(C)c1nc(CN2CCN(CC3CCCO3)CC2)cs1 (configuration not stated) | 2.342
Cc1cc(Cc2ccccc2F)cc(C2CCCNC2)n1 (configuration not stated) | 100.5
CCCN1CCCC2(CCN(c3nccc(OC)n3)C2)C1=O (configuration not stated) | 1.241
CCOCC(=O)N1CC[C@H]2OCC[C@@H](c3nnc(C)o3)[C@H]2C1 | 13.01
Cc1cc(=O)c(C(=O)N2CCN(C)c3ccccc3C2)c[nH]1 | 106.1
CC(C)(N)c1nc(C(F)F)cc(=O)[nH]1.Cl | 0.5685
CCc1nc(CN2CCCC(Nc3ncnc4ccsc34)C2)no1 (configuration not stated) | 25.2
C[C@]1(O)CN(Cc2ccc(C(=O)O)cc2)CC[C@@H]1Oc1cccc(F)c1 | 71.72
O=C(c1ccncc1)N1CCc2ncnc(C3CCOC3)c2CC1 (configuration not stated) | 1.428
CC(C)NC1CCc2[nH]c(=O)ccc2C1.O=C(O)C(F)(F)F (configuration not stated) | 105.5
CCN(CC)c1ncccc1CNCc1ccc(-c2ccn[nH]2)s1 | 103.4
O=C(C1CC=CC1)N1CCc2c(COCc3ccncc3)cncc2C1.O=C(O)C(F)(F)F.O=C(O)C(F)(F)F | -4.118
CCc1nc(C2CCCN2CCCS(=O)(=O)c2ccccc2)no1 (configuration not stated) | 0.9329
CC(=O)NC1CCCN(C(=O)NCc2cccnc2N(C)C)C1 (configuration not stated) | 9.234
CCOc1ncccc1NC(=O)c1cc(C)c(C)s1 | 7.979
CCOc1ncccc1NC(=O)N1CCc2ccccc2C1 | -0.7073
Cc1ccc2[nH]c(CO[C@H]3CN(c4ccc(C#N)cn4)C[C@H]3F)nc2c1 | 0.4241
CCc1nc(CN2CCN(C(=O)COCc3ccccc3)CC2)no1 | 16.69
CC1(C)CCC(C(=O)O)c2ccccc21 (configuration not stated) | 1.78
CN(Cc1ccccc1F)C(=O)c1cc(Cl)c[nH]1 | 92.86
COCC(=O)N1CC[C@@H]2CN(Cc3ccccc3)S(=O)(=O)[C@@H]2CC1 | -9.3
O=C(c1ccoc1)N1CCC2(CC1)COC(COCc1ccccn1)C2 (configuration not stated) | 4.399

SMILES | Percent Effect [%]
Cn1cccc1C(=O)NCc1cnc2n1CCN(C(=O)c1ccoc1)C2 | -3.453
Cc1ccccc1N1CCN(C(=O)c2cnc(C3CC3)nc2)C(C)C1 (configuration not stated) | -6.259
COCc1cc(O)nc(C2CCCN(Cc3cccc(OC)c3)C2)n1 (configuration not stated) | 123.8
COc1cccc(CNCc2cccnc2)c1 | 125.9
Cc1cccc(N2Cc3c(NC4CCCC4)ncnc3N(C)CC2=O)c1 | 95.74
Cc1ccc2c(c1)C1(CCN(C(=O)C3CC3)CC1)CC2N1CCOCC1.O=C(O)C(F)(F)F (configuration not stated) | 4.954
CN1CC2(CCN(C(=O)Cc3ccccn3)CC2)OCC1=O.O=C(O)C(F)(F)F | 23.75
CC(Cn1cccn1)NC(=O)NCCc1cnn(C)c1 (configuration not stated) | -2.639
Cc1nc(COC[C@@]23CCC[C@@H]2CN(CC2CCOCC2)C3)cs1.O=C(O)C(F)(F)F | 1.66
CCOc1ncccc1CNC(=O)N1CCCC1c1cc(C)no1 (configuration not stated) | 3.544
COc1ccccc1[C@@H]1CN(Cc2cnn(C)c2C)C[C@H]1C(=O)O | -12.3
Cc1ccccc1-n1cc(-c2ccnc(N3CCCC(CN)C3)n2)cn1 (configuration not stated) | 108.9
CN(Cc1ccncc1)C1COC2(CCN(Cc3cccs3)CC2)C1.O=C(O)C(F)(F)F.O=C(O)C(F)(F)F.O=C(O)C(F)(F)F (configuration not stated) | 100.2
O=C(Cn1ccc2ccccc21)N1CCC(Oc2ncccc2Br)CC1 | 10.7
O=C(c1cncc(N2CC[C@@]3(O)CCNC[C@H]3C2)n1)N1CCCC1 | -7.566
Cn1cccc1C(=O)N1CC[C@H]2[C@H]1CCN2CC1CCOCC1.O=C(O)C(F)(F)F | -12.52
CC(NC(=O)Cn1cccnc1=O)c1ccc(C(F)(F)F)cc1 (configuration not stated) | -2.849
Cc1cnc(C)c(N2CCN(CCCc3ccncc3)CC2)n1 | -5.646
CC(C)c1nc2n(n1)CC(NCc1ncc(-c3ccccc3)o1)CC2 (configuration not stated) | -0.3467
c1ccc(OCCCN2CCN(c3ccc4nncn4n3)CC2)cc1 | 7.239
CN1CCCC[C@@H]2[C@H]1[C@@H](c1ccccc1)CCN2C(=O)c1ccncc1 | 88.59
C=C(C)COc1cccc(C(=O)N(C)Cc2cc(CC)no2)c1 | -19.24
